High-throughput results as filed in PubChem.
D1 ag = activates the human D1 dopamine receptor; P21728; HEK293 T-REx D1 cells, calcium flux, agonist mode; activation, % at 2 µM; 1% of 360,000 active
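Inducible HEK293 T-REx D1 cells, force-coupled to calcium signalling, were plated at 4000 cells/well with tetracycline and held overnight at 30 C. After no-wash calcium dye loading, compound-evoked calcium rise over 180 s flagged agonists.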
D1 antagonist = blocks dopamine activation of the human D1 receptor; AID 504652; 3.2% of 360,000 active; HEK293 TREx D1 cells, calcium flux, dopamine EC80; hits give low values; activity change, negative = inhibition, % at 10 µM; P21728; in the data active means activity change below about -30%
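Tetracycline-induced HEK293 Trex D1 cells, force-coupled to calcium, dye-loaded; compounds added and read 180 s, then EC80 dopamine added and calcium flux tracked kinetically another 180 s.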
TRHR agonist-1 = activates the human TRH receptor. P34981. TRHR cells, calcium flux fluo-8, FDSS agonist mode. activation, % at 2 µM. 0.18% of 360,000 active
Target sequence (P34981 whole entry, looked up): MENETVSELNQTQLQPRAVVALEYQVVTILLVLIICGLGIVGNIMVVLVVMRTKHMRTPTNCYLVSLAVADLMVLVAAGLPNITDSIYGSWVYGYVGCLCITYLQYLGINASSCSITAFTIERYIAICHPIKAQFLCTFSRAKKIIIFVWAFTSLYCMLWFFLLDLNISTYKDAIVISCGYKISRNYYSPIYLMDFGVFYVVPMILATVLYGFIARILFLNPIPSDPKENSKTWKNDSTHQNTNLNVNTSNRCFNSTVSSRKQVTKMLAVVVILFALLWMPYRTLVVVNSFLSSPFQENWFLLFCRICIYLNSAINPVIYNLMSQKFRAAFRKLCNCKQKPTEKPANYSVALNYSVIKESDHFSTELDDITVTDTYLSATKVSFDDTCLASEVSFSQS
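Read-out: compound-evoked intracellular calcium rise in TRHR cells, fluo-8 dye, kinetic FDSS fluorescence at 1 s/cycle following a 10-cycle baseline. Cells cultured overnight before dye loading (30 min–1.5 h, RT).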
D1 potentiator = enhances dopamine response at the human D1 receptor | potentiation, % at 10 µM | HEK293 TREx D1 cells, calcium flux, dopamine EC20 potentiation | AID 504651 | P21728 | 0.036% of 360,000 active; in the data active means potentiation above about 30%
TRHR enhancer-1 = allosteric enhancers of human TRH receptor | P34981 | TRHR cells, fluo-8 calcium fluorescence, EC20 TRH enhancement | enhancement, % at 2 µM | 0.66% of 360,000 active; in the data active means enhancement above about 30%
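Enhancer read-out: after compound pinning and an initial kinetic agonist-mode read, an EC20 of TRH (10 nM final) was injected and fluo-8 calcium signal (Ex 480/Em 530) followed at 1 s/cycle for 100 cycles in TRHR-expressing cells.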
TRHR enhancer-2 = human TRH receptor allosteric enhancement confirmation; shares compounds with TRHR enhancer-1; TRH receptor cell assay, enhancer confirmation qHTS; activity change, negative = inhibition, % at 46.1 µM; 970 tested, under 10 active; AID 493076; active means well fitted curve in the direction sought with a large enough effect; inconclusive means small, poorly fitted or top-dose-only effect, or another doubt; inactive means no such curve, though single readings can be large; an effect the other way counts as inactive or inconclusive;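 further: compound effect scored on response to added TRH at EC20 of 10 nM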
TRHR agonist-2 = human TRH receptor agonism confirmation | shares compounds with TRHR enhancer-1 | AID 493078 | 8% of 970 active | TRHR-expressing cells, agonist activation read-out | Potency, µM (top dose mostly 46.1 µM), usual class: activators; active means well fitted curve in the direction sought with a large enough effect; inconclusive means small, poorly fitted or top-dose-only effect, or another doubt; inactive means no such curve, though single readings can be large; an effect the other way counts as inactive or inconclusive; further: nearly all actives have a fitted effect of over 75% in size
Hits are given with their value; i = inactive; ? = inconclusive; nt = not tested or not shown. Hits are enriched below; roughly 4.7% of the tested compounds scored in any of these assays. Unless noted, no stated cut-off is given here; in the data, active means activation above about 30%; inactive means the rest.

SMILES	D1 ag	D1 antagonist	TRHR agonist-1	D1 potentiator	TRHR enhancer-1	TRHR enhancer-2	TRHR agonist-2
Cc1ccc(-c2cc(NC(=O)c3ccccc3Cl)on2)cc1	i	i	i	i	i	nt	nt
CC(NC(=S)NC(=O)c1ccccc1Br)c1ccccc1 (centres undefined)	i	i	i	i	47	i	i
Cc1ccc(C(=O)N2CCN(c3ccc(F)cc3)CC2)cc1NC(=O)c1nsc2ccccc12	i	i	i	i	i	nt	nt
O=C(O)Cc1ccc(NC2(c3ccccc3)C(=O)c3ccccc3C2=O)cc1	i	i	i	i	i	nt	nt
Cc1cc(C)nc(N/N=C/C2=C(N3CCOCC3)C(=C\c3ccc(Cl)cc3)/CC2)n1	i	i	i	i	i	nt	nt
O=C(Nc1ccc([N+](=O)[O-])cc1)c1nc[nH]c1C(=O)NC1CCCCC1	i	i	43	i	i	i	i
Cc1c2ccccc2nc2c(F)c(NCCO)c(F)c(F)c12	i	i	37	i	i	i	16µM
Cc1ccccc1NC(=S)N(CCN(C)C)C(C)c1cccnc1 (centres undefined)	i	i	i	i	43	i	i
N#Cc1c(N)n(CCNC(=O)c2ccccc2)c2nc3ccccc3nc12	i	i	i	i	i	i	i
COc1cnc(-c2ccccc2)nc1Oc1cccc(C)c1	i	i	i	i	59	i	i
CN(CCc1cnn(C)c1)C(=O)C1CCC(=O)N(CC2CCCCC2)C1 (centres undefined)	i	i	i	i	66	i	i
COc1ccc(CCNC(=O)CN2CCOc3ccccc32)cc1OC	i	i	i	i	58	i	i
COc1ccc(C(C)(C)C)cc1NC(=O)COC(=O)c1ncc(Cl)c(Cl)c1Cl	i	i	i	i	i	nt	nt
COc1cc(CN2CCNC(=O)C2CC(=O)NC2CCCC2)cc(OC)c1 (centres undefined)	i	i	i	i	58	i	i
COc1ccc(OC)c(NC(=O)C2CCN(c3cc(-c4ccccc4)nc4ncnn34)CC2)c1	i	i	i	i	i	nt	nt
O=C(NC1CCCC1)c1ccc2c(c1)N(Cc1ccccc1F)C(=O)c1ccccc1S2	i	i	i	i	i	nt	nt
CCc1cccc(C)c1NC(=O)C1CCN(S(=O)(=O)Cc2ccccc2)CC1	i	i	i	i	i	nt	nt
COCCN1CCN(Cc2cn(C)nc2-c2ccc(Oc3ccccc3)cc2)CC1	i	i	i	i	44	i	i
S=C(NC1CCCCC1)N1CCN(c2ccccn2)CC1	i	i	i	i	44	i	i
CC(CCN1CCN(c2ccccn2)CC1)c1ccccc1 (centres undefined)	i	i	i	i	i	nt	nt
COC(=O)c1sc(S(=O)(=O)N2CCC(C(N)=O)CC2)c(C(=O)OC)c1C	i	i	i	i	i	nt	nt
O=C(NCCc1ccccc1)c1ccc2c(c1)N(Cc1c(F)cccc1Cl)C(=O)CS2	i	i	i	i	i	nt	nt
O=C(O)c1cccc(-c2ccc(/C=c3/sc4nc5ccccc5n4c3=O)o2)c1	39	i	i	i	i	i	?
O=C(Nc1cccc(Cl)c1N1CCOCC1)c1ccc([N+](=O)[O-])o1	i	i	i	i	48	i	i
O=C(CSc1nc2ccccc2nc1Cc1ccccc1)Nc1ccccc1C(F)(F)F	i	i	i	i	i	nt	nt
Cc1ccc(Sc2c(C(=O)Nc3ccc(F)cc3F)c(C(F)(F)F)nn2C)cc1	i	i	i	i	i	nt	nt
Cn1nc(C(=O)OCC(=O)Nc2ccc(Cl)cc2Cl)c2ccccc2c1=O	i	i	i	i	42	i	i
COc1ccc(C)cc1S(=O)(=O)N1CCC2(CC1)OCCN2S(=O)(=O)c1cccs1	i	i	i	i	66	?	i
CC(C)CCNC(=O)NC(=O)CSc1nnc(-c2ccccc2Br)o1	i	i	i	i	42	i	i
O=S(=O)(NCC1CCCO1)c1ccc(Cl)cc1 (centres undefined)	i	i	i	i	46	i	i
